Among all 5,500 compounds or so, about 2,000 (36%) were called active. Not shown: some 18% with an inconclusive outcome. No stated cut-off is given here; in the data, active means normalized growth mostly below about 0.91 (no sharp cut-off); inconclusive means no clear call, values can overlap the other calls; inactive means mostly above about 0.92. Some of the results follow.
Experiment: chemical genetic growth profiling, strain panel (AID 1159580);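 further: tested at 20 µM; growth read once vehicle control cultures reached saturation at 30 °C; 1 = growth at the plate median or of vehicle wells; lower values mean less growth of the strain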
Conditions: S. cerevisiae deletion strains, growth OD

Measured: normalized growth

CCCc1c(OCCCOc2ccc(OCC(=O)O)cc2)ccc(C(C)=O)c1O
inactive: locus YAL040C, strain CLN3, hits give low values 0.942 | locus YCL061C, strain MRC1 (second series), hits give low values 0.999 | locus YDR150W, strain NUM1, hits give low values 0.997 | locus YDR363W, strain ESC2, hits give low values 1.01 | locus YER002W, strain NOP16, hits give low values 1.04 | locus YMR263W, strain SAP30, hits give low values 1.01 | locus YNL175C, strain NOP13, hits give low values 0.98 | locus YNL197C, strain WHI3, hits give low values 0.987 | locus YNL224C, strain SQS1, hits give low values 0.963 | locus YNL322C, strain KRE1, hits give low values 1.01 | locus YOR083W, strain WHI5 (second series), hits give low values 0.914 | locus YPL241C, strain CIN2, hits give low values 1

COc1cc(OC)c(C(=O)CCCN2CCCC2)c(OC)c1
inactive: locus YHR030C, strain SLT2, hits give low values 1.07 | locus YHR079C, strain IRE1, hits give low values 1.04 | locus YJL095W, strain BCK1, hits give low values 1.03 | locus YJR066W, strain TOR1, hits give low values 0.973 | locus YLR113W, strain HOG1, hits give low values 1.01 | locus YNL183C, strain NPR1, hits give low values 0.973 | locus YOR231W, strain MKK1, hits give low values 1.03 | locus YPL256C, strain CLN2, hits give low values 1.05
